Source: PubChem BioAssay
The list is not random: actives were taken first. Their share in the collection is about 2.3%.
Tau filament bind – qHTS Assay for Tau Filament Binding. Microtubule-associated protein tau (Homo sapiens), P10636. recombinant tau filaments, thioflavin S fluorescence, 15 h; filaments grown with octadecylsulfate alongside compound. Potency, µM (doses to about 57.1 µM), for the others: top-dose activity change, negative = inhibition. AID 596, 2007. hit rate 2% among 71,000;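 note: potency is the fitted concentration of half-maximal effect; % is set by controls: 0 for no effect and ±100 for the full control effect; actives lower thioflavin S fluorescence by blocking filaments or displacing dye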
Target sequence (P10636 whole entry, looked up): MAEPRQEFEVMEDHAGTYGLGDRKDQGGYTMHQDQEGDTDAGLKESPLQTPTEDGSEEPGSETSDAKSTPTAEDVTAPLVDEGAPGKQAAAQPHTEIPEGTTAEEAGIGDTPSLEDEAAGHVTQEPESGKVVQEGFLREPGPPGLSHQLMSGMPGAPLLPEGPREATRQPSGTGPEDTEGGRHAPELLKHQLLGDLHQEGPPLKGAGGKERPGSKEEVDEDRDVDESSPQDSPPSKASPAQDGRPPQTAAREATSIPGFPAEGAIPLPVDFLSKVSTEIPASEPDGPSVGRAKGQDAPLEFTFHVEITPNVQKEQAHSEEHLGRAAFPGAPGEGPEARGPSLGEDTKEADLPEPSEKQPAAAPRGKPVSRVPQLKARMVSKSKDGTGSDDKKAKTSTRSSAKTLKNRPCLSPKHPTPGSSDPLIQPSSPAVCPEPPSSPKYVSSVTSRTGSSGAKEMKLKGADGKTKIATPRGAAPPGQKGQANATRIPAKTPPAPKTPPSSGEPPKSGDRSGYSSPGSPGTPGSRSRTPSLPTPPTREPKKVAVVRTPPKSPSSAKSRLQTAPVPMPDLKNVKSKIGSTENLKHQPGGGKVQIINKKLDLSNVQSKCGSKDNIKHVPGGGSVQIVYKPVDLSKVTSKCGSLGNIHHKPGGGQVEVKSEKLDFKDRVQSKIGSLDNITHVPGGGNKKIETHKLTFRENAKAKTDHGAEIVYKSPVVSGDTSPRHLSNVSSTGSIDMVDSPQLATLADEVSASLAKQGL
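Thioflavine S fluorescence (ex 450, em 510 nm) reports filaments formed from 1 uM human tau plus 30 uM ODS over 15 h at 37 C (10 mM HEPES pH 7.4, 100 mM NaCl, 5 mM DTT); compounds displacing dye or blocking filaments lower signal.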
TsaE inh – qHTS Assay for Inhibitors of YjeE | AID 605, 2007 | hit rate 0.05% among 71,000 | Potency, µM | tRNA threonylcarbamoyladenosine biosynthesis protein TsaE (Escherichia coli (strain … | purified YjeE enzyme, qHTS inhibition assay
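Purified YjeE (10 uM) with BODIPY Texas Red-labeled ADP probe (2 uM); compounds pin-transferred, 15 min at room temperature. Binding inhibition read as decreased fluorescence polarization; ADP titration as control.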
Hsp90 Hop PPI – qHTS Assay for Disrupters of an Hsp90 Co-Chaperone Interaction; AlphaScreen TPR2A-His6 binding biotin-Hsp90 C-terminal peptide; Potency, µM (series often up to 57 µM), for the others: at the highest dose activity change, negative = inhibition; hit rate 0.44% among 71,000; active = well fitted curve in either direction with a large enough effect; inconclusive = small, poorly fitted or top-dose-only effect, or another doubt; note: potency is the fitted concentration of half-maximal effect; % is set by controls: 0 for no effect and ±100 for the full control effect
BRCT inh green – qHTS Assay for Inhibitors of BRCT-Phosphoprotein Interaction (Green Fluorophore); Breast cancer type 1 susceptibility protein (Homo sapiens), P38398; BRCA1 BRCT-phosphopeptide binding, green fluorescence polarization; Potency, µM (series often up to 76.9 µM), without a hit: at the highest dose activity change, negative = inhibition, usual class: inhibitors; hit rate 0.05% among 75,000; AID 875, 2007;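 note: potency is the fitted concentration of half-maximal effect; plate controls were peptide without protein for full effect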
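Fluorescence polarization: His-tagged BRCT (~35 kDa BRCA1 C-terminus, 250 nM) bound to 100 nM fluorescein-labeled phosphorylated 10-aa BACH1 peptide, pH 7.3 phosphate buffer with DTT and Tween 20. Compounds incubated 12 min at room temperature; inhibition read as lowered polarization.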
BRCT inh red – qHTS Assay for Inhibitors of BRCT-Phosphoprotein Interaction (Red Fluorophore); BRCT-phosphopeptide binding, red fluorescence polarization; Potency, µM (highest dose often 76.9 µM), for inactives: at the top dose activity change, negative = inhibition, most hits filed as inhibitors; hit rate 0.03% among 75,000; AID 892, 2007; note: % is set by controls: 0 for no effect and ±100 for the full control effect
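Fluorescence polarization: 100 nM His-tagged BRCA1 BRCT with 100 nM TAMRA-labelled phospho-BACH1 decapeptide, phosphate buffer pH 7.3 with 150 mM NaCl, DTT, 0.01% Tween 20; 12 min RT. Binding inhibition seen as FP decrease.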
DNA Pol III inh – qHTS Assay for Inhibitors of DNA Polymerase III Holoenzyme System. Potency, µM (highest dose often 57.1 µM), without a hit: at the top dose activity change, negative = inhibition. hit rate 0.25% among 71,000. reconstituted DNA polymerase III holoenzyme replication, biochemical; note: potency is the fitted concentration of half-maximal effect; % is set by controls: 0 for no effect and ±100 for the full control effect
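Reconstituted *E. coli* holoenzyme (0.35 nM Pol III, 1 nM beta, 154 nM SSB, 2 nM primase) was preincubated with compound for 15 min at RT. Synthesis on 1.4 nM ssM13Gori ran 35 min, then was stopped with PicoGreen/EDTA and read as dsDNA fluorescence.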
* hit, by the source's call; i = inactive; ? = inconclusive; / = no result shown; ! = not confirmed by another sample; [ ] = another dose, or the depositor's remark. Unless noted, calls come from the whole dose curve; as a rule, active = well fitted curve in the direction sought with a large enough effect; inconclusive = small, poorly fitted or top-dose-only effect, or another doubt; inactive = no such curve, though single readings can be large; an effect the other way counts as inactive or inconclusive.

SMILES	Tau filament bind	TsaE inh	Hsp90 Hop PPI	BRCT inh green	BRCT inh red	DNA Pol III inh
OC12CCCCC1C(c1ccc3c(c1)OCO3)N(Cc1cccc(F)c1)CC2 (centres undefined)	16µM*	i	-5%	-1%	0%	-6%
CN=CC1=C(O)c2ccccc2C1=O	-7%	i	-3%	-1%	-1%	-3%
Nc1cc(N)cc(-c2nc3ccccc3[nH]2)c1	6.3µM*	i	?	1%	0%	-11%
CN(C)CCc1c[nH]c2ccc(CS(=O)(=O)N3CCCC3)cc12	/	/	/	-1%[3.08 µM]	3%	/
Cc1nn(-c2ccc(S(=O)(=O)O)cc2)c(O)c1N=Nc1ccc(-c2ccc(N=Nc3ccc4c(S(=O)(=O)O)cc(S(=O)(=O)O)c(N)c4c3O)c(O)c2)cc1O.[Cu].[Cu]	-22%[11.4 µM]	?	-16%[11 µM]	6.3µM*	2.5µM*	1.3µM*
Cc1ccc2oc3c(c(=O)c2c1)C(c1cccc(O)c1)N(c1ccccn1)C3=O (centres undefined)	13µM*	i	-7%	-1%	-2%	6%
CN(C)c1ccc(NC(=O)CN2CCC(C(=O)c3ccc(F)cc3)CC2)cc1	16µM*	i	-16%	0%	-1%	-1%
CC(C)(C)[C@@]1(O)CCN2C[C@@H]3c4ccccc4CCc4cccc(c43)[C@@H]2C1	-3%	i	-11%	1%	1%	-6%
CCOc1ccc(NCc2nnc(SCC(=O)Nc3cc(C)on3)n2-c2ccccc2OC)cc1	-14%	i	-5%	-1%	-1%	1%
O=C(Nc1ccc(Nc2ccccc2)cc1)c1ccco1	20µM*	i	-21%	2%	-2%	-2%
CCc1c(C)sc(NC(=O)CC#N)c1C#N	13µM*	i	-11%	8%	-2%	-7%
CN(C)c1ccc(N=Nc2cccc3ccoc23)cc1	4µM*	i	4µM*	1%[15.4 µM]	-2%[15.4 µM]	-8%[11.4 µM]
COc1c(O)cc2oc3cc(O)c(CC=C(C)C)c(O)c3c(=O)c2c1CC=C(C)C	?	i	-7%	1%	0%	-1%
CCOC(=O)c1cc2c(=O)n3ccccc3nc2n(Cc2ccccc2)c1=N	1.6µM*	i	0%	-2%	2%	-2%
CCn1c2ccccc2c2nc3cc(S(=O)(=O)N4CCOCC4)ccc3nc21	25µM*	i	28%	2%	-2%	-5%
CC1=CC(=C2C(=O)c3ccccc3C2=O)C=C(C)N1Cc1ccco1	32µM*	i	-8%	-4%	0%	-5%
O=C(O)CCc1c2ccc(=O)c(O)c-2oc2c(O)c(O)ccc12	3.2µM*	i	?	?	?	0.079µM*
O=C1CCC[C@H]1C(=O)Nc1ccc2ccccc2c1	-6%[11.4 µM]	i	-4%[11 µM]	-1%[15.4 µM]	2%[15.4 µM]	-12%[11.4 µM]
S=C(Nc1ccccn1)c1ccccn1	25µM*	i	10µM*	-1%	1%	-4%
O=C(Cc1cccs1)Nc1cccc(C(=O)Nc2ccco2)c1	3%	i	-3%	1%	0%	3%
O=S(=O)(NCCOC12CC3CC(CC(C3)C1)C2)c1cccc2nsnc12	16µM*	i	-7%	-1%	1%	-3%
c1nc(NC2CCNCC2)c2cc(-c3ccoc3)ccc2n1	-10%	i	-2%	-2%	0%	-11%
CCS(=O)(=O)Nc1c(C(=O)O)[nH]c2ccccc12	20µM*	i	-9%	-2%	0%	-6%
COc1ccc2[nH]cc(C(=O)CN3CCN(C4CCCCC4)CC3)c2c1	-8%	i	0%	0%	1%	4%
FC(F)(F)c1ccccc1-c1ccc2ncnc(NC3CC3)c2c1	2%	i	3%	1%	-2%	-5%
SMILES	Tau filament bind	TsaE inh	Hsp90 Hop PPI	BRCT inh green	BRCT inh red	DNA Pol III inh
CCOCCCNC(=O)c1cc2c(=O)n3cccc(C)c3nc2n1C	35%	i	0%	-1%	0%	-4%
CCOC(=O)CCCc1sc(N)nc1-c1[nH]c(=O)[nH]c1C	11%	i	4µM*	-1%	-3%	-1%
CCOc1ccc2c(c1)c1nnc(SCC3CCCO3)nc1n2C (centres undefined)	32µM*	i	2%	2%	0%	-13%
CO[C@H]1COC(=O)C/C=C\[C@H](C)[C@@H](OC)COC(=O)[C@@H](C)COC(=O)C/C=C\[C@@H]1C	/	/	/	1%[15.4 µM]	1%[15.4 µM]	/
CC(=O)c1c(N2CCN(c3cccc(Cl)c3)CC2)nc(=S)n(-c2ccccc2)c1C	-1%	i	-18%	-2%	-1%	0%
COCCn1c(=O)c(-c2cccc(C#N)c2)nc2cnc(OCc3ccccc3)nc21	25µM*	i	-7%	-1%	-1%	-3%
CCCCNc1cc(NC(C)=O)cc2cc(OC)c(OC)cc12	25µM*	i	-20%	0%	0%	-6%
Cc1ccc2c(c1)c1c3n2CCN[C@H]3CCC1	?	i	-8%	-3%	-2%	-3%
COc1ccccc1CNc1ncncc1-c1ccc2c(c1)OCO2	-6%	i	-3%	0%	0%	7%
S=C(c1ccc(-c2cc(Cl)ccc2Cl)o1)N1CCOCC1	/	/	/	-5%	0%	/
N#C/C(=C\c1ccc(O)c(O)c1)C(=O)Nc1ccccc1	25%	i	10µM*!	16%	-2%	-7%
COCCn1c(=O)c(-c2cn(C)c3ccccc23)nc2cnc(OCc3ccccc3)nc21	59%	i	20%	-4%	-1%	-3%
C=CCOc1ccccc1/C=c1\sc2nc(=O)c(C)nn2c1=O	25µM*	i	-6%	1%	-3%	1%
Cc1cc(C)cc(NC(=O)Cn2ncn3c(cc4ccccc43)c2=O)c1	37%	i	-25%	-2%	0%	1%
O=c1c2cc(Cl)ccc2oc2nc3n(c(=O)c12)CCCS3	13µM*	i	0%	-1%	0%	0%
O=C(Nc1ccc(N2CCCC2)cc1)c1ccc(Br)o1	3.2µM*	i	?	-1%	0%	-16%[11.4 µM]
CCOc1ccc2[nH]c(=O)c(=O)[nH]c2c1	10µM*	i	-3%	1%	1%	-8%
